This is a sample that favours compounds with a hit; in the whole collection about 1.8% have one here.
BH1578 lux ind: inducers of Vibrio cholerae quorum light production without autoinducers. V. cholerae BH1578 lux reporter, luminescence, 6 h. activation, % at 18.7 µM. hit rate 0.16% among 350,000. AID 588436; in the data active = activation mostly above about 9.7%, no sharp cut-off
Yp Topo-I inh: blocks Yersinia pestis topoisomerase I activity; Y. pestis Topo-I cleavage product accumulation, plate reader; activity, % at 10 µM; hit rate 0.064% among 360,000; in the data active = activity above about 50%, passing the limit was not always enough
CCHFV vOTU inh: blocks the CCHF virus ovarian tumor domain protease; CCHFV vOTU protease, Pep-AMC fluorescence; inhibition, % at 11.5 µM; hit rate 0.55% among 370,000; in the data active = inhibition above about 30%; also: 0% = vehicle wells with enzyme and 100% = no enzyme wells
MazEF act: MazEF (E. coli) toxin RNase activation. P0AE70. FAM/BHQ RNA-DNA oligo cleavage fluorescence, 5 h. activation, % at 20 µM. hit rate 0.32% among 350,000. AID 504720; in the data active = activation above about 50%
Target sequence (P0AE70 whole entry, looked up): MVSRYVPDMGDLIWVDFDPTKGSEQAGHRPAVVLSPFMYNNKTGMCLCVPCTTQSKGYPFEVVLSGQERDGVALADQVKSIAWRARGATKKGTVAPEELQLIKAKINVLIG
VHR inh abs: inhibitors of human VHR1 phosphatase (DUSP3). P51452. recombinant VHR phosphatase, pNPP absorbance. inhibition, % at 13.3 µM. hit rate 0.52% among 290,000; in the data active = inhibition above about 50%
Target sequence (P51452 whole entry, looked up): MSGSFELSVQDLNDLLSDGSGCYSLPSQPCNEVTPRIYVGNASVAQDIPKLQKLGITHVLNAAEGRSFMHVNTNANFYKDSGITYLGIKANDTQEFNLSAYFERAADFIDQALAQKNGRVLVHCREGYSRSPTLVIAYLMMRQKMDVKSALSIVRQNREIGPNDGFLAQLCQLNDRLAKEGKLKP
PrPC TRFRET: cell surface PrPC inhibition, primary TR-FRET screen; P04156; TR-FRET read-out; inhibition, % at 13.8 µM; hit rate 0.43% among 370,000; in the data active = inhibition above about 24%; also: 0% = median of the test wells and 100% = reference compound wells
* = called active by the depositor; i = inactive; . = no result shown; + = active, no number.

SMILES	BH1578 lux ind	Yp Topo-I inh	CCHFV vOTU inh	MazEF act	VHR inh abs	PrPC TRFRET
Cc1ccc2c(c1)C1CS(=O)(=O)N(Cc3ccccc3)CN1C2 (centres undefined)	.	.	1	.	.	0
Nc1ccc2nc3c(=O)n(CCc4ccccc4)c(=O)[nH]c3nc2c1	-1	-2	6	i	2	-12
Cc1ccc(-c2nc(N)sc2C)cc1	i	7	-6	1	3	6
COc1ccc(-n2c(SCC(=O)Nc3cc(C)on3)nc3c(c2=O)SCC3)cc1OC	i	-3	-7	7	57*	-9
O=C(NCC(c1ccco1)N1CCN(c2ccccc2)CC1)C(=O)NC1CCCC1 (centres undefined)	-1	-1	12	1	.	-5
C=CCN1CCN(C(=O)CSc2ccccc2)CC1	1	2	-6	10	57*	-1
COc1ccc2c(c1)c1nc3ccccc3nc1n2CC(=O)OC(C)C	0	6	3	370*	12	-1
O=C(O)CC1SC(N/N=C/c2ccc(Br)cc2)NC1=O (centres undefined)	0	-6	9	1	13	-2
O=C(Cc1ccccc1)NCC(=O)N1CCN(c2ccccc2F)CC1	0	-4	9	13	15	-2
O=C(OC12CCCN(C1)/C(=C/c1ccc(Cl)cc1)C2)C1CCCCC1 (centres undefined)	.	.	-3	.	.	-5
CC1=C(C(=O)Nc2ccccc2)C(c2ccc(O)cc2)N2C(=O)CSC2=N1 (centres undefined)	23*	3	2	8	15	7
COc1ccc(C)cc1NC(=O)c1ccc(NC(=O)CC2SC(N3CCCC3)=NC2=O)cc1 (centres undefined)	7.6*	-5	6	5	3	-8
Cc1c(/C=N/NC(=O)C(NC(=O)c2ccc3c(c2)OCO3)C(C)C)c2ccccc2n1C (centres undefined)	i	-2	20	0	5	6
O=C(Nc1cccc2c1CCCC2)c1ccccc1Br	i	9	7	20	52*	-6
CCOC(=O)Nc1nnc(/C=C/c2ccc(OC)cc2)s1	0	15	9	-3	34	4
Cc1ccc(SCC(=O)NCCC2=CCCCC2)cc1	3	51*	7	-8	-15	-2
CC(=O)Oc1cccc2c1C(=O)C1CC=CC(OC(C)=O)C1C2=O (centres undefined)	.	61*	1	37	.	-58
Cc1nnc(NC(=O)CSc2nnc3c(n2)[nH]c2ccc(Br)cc23)s1	0	16	2	28	60*	1
C[C@@H]1OCN(C)[C@H]2C[C@H]3c4[nH]c5cccc(-c6ccccc6)c5c4CCN3C[C@@H]12	.	.	-10	.	.	-3
Cc1cc(N2CCN(C(=O)OC(C)(C)C)C[C@H]2C)ccc1N1CC[C@@H](O)C1	.	.	0	.	.	-3
CC(C)C(NC(=O)/C=C/c1ccc(F)cc1)C(C)C	+	0	-5	-2	18	2
O=C(NCC(=O)N1CCN(Cc2ccccc2)CC1)c1ccc(Cl)cc1	-1	12	-6	-5	57*	0
CC1CCC/C(=N\NC(=O)COc2ccccc2Cl)C1 (centres undefined)	i	-2	-8	-2	51*	-7
CCOC(=O)C(=Cc1ccc(-c2ccsc2C(=O)OC)o1)C(=O)OCC	-11	3	-10	9	45	6
Cc1ccc(/C=N/Nc2ccc3c(C(F)(F)F)cc(C(F)(F)F)nc3n2)cc1	-2	4	.	285*	32	.
SMILES	BH1578 lux ind	Yp Topo-I inh	CCHFV vOTU inh	MazEF act	VHR inh abs	PrPC TRFRET
Cc1cccc(N2CCN(C(=O)c3cc(COc4ccc(F)c(F)c4)on3)CC2)n1	0	15	22	-4	51*	-3
Cc1ccc2c(c1)[C@H]1[C@H](CO2)[C@H](c2ccccc2)[C@]2(C)C(=O)N(Cc3ccc(F)cc3)CC(=O)N12	i	-10	12	310*	.	1
COc1cccc(C2CC(c3cccs3)=NN2C(=O)CSC2=NN3CCCC(=O)N=C3S2)c1OC (centres undefined)	-1	21	-2	4	53*	-16
CC1(c2ccccc2)CC(C)(C)N(C(=O)C2CCCO2)c2ccccc21 (centres undefined)	i	1	35*	-8	-23	7
Cc1cc(C)c2c(N)c(C(=O)NC3CC3)sc2n1	i	-1	2	2	19	-2
Cn1c(=O)c(NCCc2ccccc2)c2c3c(cccc31)C(=O)c1ccccc1-2	.	24	-1	60*	30	-6
CSc1ccc(/C=N/NC(=O)c2ccc(O)cc2)cc1	i	-6	7	-2	60*	9
O=C(CSc1nnc(-c2cccnc2)n1-c1ccc(Cl)cc1)Nc1ccc(S(=O)(=O)Nc2nccs2)cc1	.	.	6	.	.	2
COc1cc(C)c(Br)cc1S(=O)(=O)NCc1cccs1	i	13	15	6	54*	-5
Cc1cccc(-n2nnnc2SCC(=O)NCC2CCCO2)c1 (centres undefined)	-1	11	-2	-17	0	10
CNC(=O)/C(C#N)=C/c1ccc(-c2nc3ccccc3s2)o1	-1	7	-11	94*	0	5
N#Cc1ccc(/C=C2\CC3(OC(=O)c4cccc(F)c4)CCCN2C3)cc1 (centres undefined)	.	.	6	.	.	9
CCCCNC(=S)N(CCCO)Cc1cc2cc3c(cc2[nH]c1=O)OCCO3	0	-3	-30	1	51*	-4
Cc1ccc2nc(N3C(=O)C(O)=C(C(=O)c4cc5ccccc5o4)C3c3cccs3)sc2c1 (centres undefined)	i	0	.	80*	3	.
CSc1ncccc1C(=O)N1CCN(S(=O)(=O)c2ccc(C)cc2)CC1	i	3	-10	3	26	8
Cc1ccc(-c2ccccc2NC(=O)CS(=O)CC(=O)Nc2ccc(C)c(Cl)c2)o1 (centres undefined)	-1	28	-4	385*	-2	-13
COc1ccc2nc(C)cc(SCC(=O)NNC(=O)COc3ccc(C)cc3)c2c1	.	24	-4	51*	41	-8
C#Cc1ccc(CN2CCCC(C(=O)Nc3ccccc3Oc3cccnc3)C2)cc1 (centres undefined)	0	20	7	5	56*	-4
Cc1cccc(C2N=C(N)Nc3nc4ccccc4n32)c1 (centres undefined)	i	0	1	0	31	-4
CCOC(=O)[C@]12CCCCC/C=C\1N(CCc1ccc(Cl)cc1)C(=O)[C@H]2CC(=O)NCCCN1CCCC1=O	.	.	-1	.	.	0
O=C(CSc1nnc(COc2ccc(Cl)cc2)n1Cc1ccco1)Nc1ccc(OCc2ccccc2)cc1	.	.	7	.	.	6
COc1ccc(NS(=O)(=O)c2ccc(OCC(=O)N3CCOCC3)cc2)cc1Cl	i	-1	-1	4	10	1

High-throughput results deposited in PubChem by several laboratories.
